Laboratory results published in PubChem BioAssay AID1159580 (chemical genetic matrix, 2015).
In all, about 5,500 compounds went through this assay and about 2,000 (36%) were called active. Another 18% or so got no clear call; they are omitted. Rule as the data show it: active = normalized growth mostly below about 0.91 (no sharp cut-off); inconclusive = no clear call, values can overlap the other calls; inactive = mostly above about 0.92. The list shows a part of the results.

Assay: chemical genetic growth profiling, strain panel (AID 1159580);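 also: tested at 20 µM; growth read once vehicle control cultures reached saturation at 30 °C; 1 = growth at the plate median or of vehicle wells; lower values mean less growth of the strain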
Conditions: growth OD

Measured: normalized growth

CC(=O)N1CCN(c2ccc(OCC3CO[C@](Cn4ccnc4)(c4ccc(Cl)cc4Cl)O3)cc2)CC1 (some centres undefined)
inactive: S. cerevisiae deletion strains, locus YKL009W, strain mrt4, active compounds read low 0.994 | S. cerevisiae deletion strains, locus YOL012C, strain htz1 0.25 | S. cerevisiae deletion strains, locus YPR141C, strain kar3, active compounds read low 0.971
active: S. cerevisiae deletion strains, locus YJL187C, strain SWE1, active compounds read low 0.0925 | S. cerevisiae deletion strains, locus YJR043C, strain POL32, active compounds read low 0.094 | S. cerevisiae deletion strains, locus YJR066W, strain TOR1, active compounds read low 0.0283 | S. cerevisiae deletion strains, locus YJR075W, strain HOC1, active compounds read low 0.0852 | S. cerevisiae deletion strains, locus YKL068W, active compounds read low 0.931 | S. cerevisiae deletion strains, locus YKL085W, strain MDH1 (second series), active compounds read low 0.795 | S. cerevisiae deletion strains, locus YKL085W, strain MDH1, active compounds read low 0.795 | S. cerevisiae deletion strains, locus YKL160W, strain elf1, active compounds read low 0.104 | S. cerevisiae deletion strains, locus YKL190W, strain CNB1, active compounds read low 0.0638 | S. cerevisiae deletion strains, locus YKR001C, strain vps1, active compounds read low 0.112 | S. cerevisiae deletion strains, locus YKR026C, strain gcn3, active compounds read low 0.168 | S. cerevisiae deletion strains, locus YKR091W, strain srl3, active compounds read low 0.108 | S. cerevisiae deletion strains, locus YLL001W, strain dnm1, active compounds read low 0.102 | S. cerevisiae deletion strains, locus YLL026W, active compounds read low 0.0778 | S. cerevisiae deletion strains, locus YLL041C, strain sdh2, active compounds read low 0.0858 | S. cerevisiae deletion strains, locus YLR027C, strain aat2, active compounds read low 0.0792 | S. cerevisiae deletion strains, locus YLR039C, strain RIC1, active compounds read low 0.444 | S. cerevisiae deletion strains, locus YLR058C, strain SHM2, active compounds read low 0.072 | S. cerevisiae deletion strains, locus YLR102C, strain apc9, active compounds read low 0.0929 | S. cerevisiae deletion strains, locus YLR113W, strain HOG1, active compounds read low 0.16 | S. cerevisiae deletion strains, locus YLR221C, strain rsa3, active compounds read low 0.0852 | S. cerevisiae deletion strains, locus YLR258W, strain gsy2, active compounds read low 0.0919 | S. cerevisiae deletion strains, locus YLR262C, strain YPT6 (second series), active compounds read low 0.314 | S. cerevisiae deletion strains, locus YLR262C, strain YPT6, active compounds read low 0.523 | S. cerevisiae deletion strains, locus YLR268W, strain sec22, active compounds read low 0.0953 | S. cerevisiae deletion strains, locus YLR320W, strain mms22, active compounds read low 0.104 | S. cerevisiae deletion strains, locus YLR330W, strain CHS5, active compounds read low 0.0775 | S. cerevisiae deletion strains, locus YLR342W, strain FKS1 (second series), active compounds read low 0.0863 | S. cerevisiae deletion strains, locus YLR342W, strain FKS1, active compounds read low 0.0875 | S. cerevisiae deletion strains, locus YLR357W, strain rsc2, active compounds read low 0.231 | S. cerevisiae deletion strains, locus YLR370C, strain arc18, active compounds read low 0.0894 | S. cerevisiae deletion strains, locus YLR371W, strain rom2, active compounds read low 0.104 | S. cerevisiae deletion strains, locus YLR384C, strain iki3, active compounds read low 0.0857 | S. cerevisiae deletion strains, locus YLR418C, strain cdc73, active compounds read low 0.123 | S. cerevisiae deletion strains, locus YML016C, strain PPZ1, active compounds read low 0.0722 | S. cerevisiae deletion strains, locus YML032C, strain rad52, active compounds read low 0.112 | S. cerevisiae deletion strains, locus YML120C, strain ndi1, active compounds read low 0.0823 | S. cerevisiae deletion strains, locus YML124C, strain tub3, active compounds read low 0.0927 | S. cerevisiae deletion strains, locus YMR058W, strain fet3, active compounds read low 0.0959 | S. cerevisiae deletion strains, locus YMR078C, strain ctf18, active compounds read low 0.112 | S. cerevisiae deletion strains, locus YMR125W, strain sto1, active compounds read low 0.102 | S. cerevisiae deletion strains, locus YMR129W, active compounds read low 0.0847 | S. cerevisiae deletion strains, locus YMR205C, strain PFK2, active compounds read low 0.141 | S. cerevisiae deletion strains, locus YMR223W, strain ubp8, active compounds read low 0.105 | S. cerevisiae deletion strains, locus YMR231W, strain pep5, active compounds read low 0.403 | S. cerevisiae deletion strains, locus YMR263W, strain SAP30, active compounds read low 0.157 | S. cerevisiae deletion strains, locus YMR307W, strain GAS1, active compounds read low 0.159 | S. cerevisiae deletion strains, locus YNL067W, strain RPL9B, active compounds read low 0.0729 | S. cerevisiae deletion strains, locus YNL071W, strain lat1, active compounds read low 0.0698 | S. cerevisiae deletion strains, locus YNL183C, strain NPR1, active compounds read low 0.0744 | S. cerevisiae deletion strains, locus YNL209W, strain ssb2, active compounds read low 0.195 | S. cerevisiae deletion strains, locus YNL233W, strain BNI4, active compounds read low 0.0732 | S. cerevisiae deletion strains, locus YNL248C, strain rpa49, active compounds read low 0.0896 | S. cerevisiae deletion strains, locus YNL250W, strain rad50, active compounds read low 0.896 | S. cerevisiae deletion strains, locus YNL271C, strain bni1, active compounds read low 0.906 | S. cerevisiae deletion strains, locus YNL298W, strain CLA4, active compounds read low 0.246 | S. cerevisiae deletion strains, locus YNL307C, strain MCK1, active compounds read low 0.0791 | S. cerevisiae deletion strains, locus YNL322C, strain KRE1 (second series), active compounds read low 0.115 | S. cerevisiae deletion strains, locus YNR049C, strain mso1, active compounds read low 0.0955 | S. cerevisiae deletion strains, locus YNR052C, strain pop2, active compounds read low 0.144 | S. cerevisiae deletion strains, locus YOL147C, strain pex11, active compounds read low 0.0768 | S. cerevisiae deletion strains, locus YOR001W, strain rrp6, active compounds read low 0.0988 | S. cerevisiae deletion strains, locus YOR061W, strain CKA2, active compounds read low 0.125 | S. cerevisiae deletion strains, locus YOR069W, strain VPS5, active compounds read low 0.0927 | S. cerevisiae deletion strains, locus YOR070C, strain gyp1, active compounds read low 0.0793 | S. cerevisiae deletion strains, locus YOR080W, strain dia2, active compounds read low 0.096 | S. cerevisiae deletion strains, locus YOR083W, strain WHI5, active compounds read low 0.136 | S. cerevisiae deletion strains, locus YOR106W, strain vam3, active compounds read low 0.116 | S. cerevisiae deletion strains, locus YOR136W, strain idh2, active compounds read low 0.112 | S. cerevisiae deletion strains, locus YOR144C, strain elg1, active compounds read low 0.0877 | S. cerevisiae deletion strains, locus YOR184W, strain ser1, active compounds read low 0.0917 | S. cerevisiae deletion strains, locus YOR231W, strain MKK1, active compounds read low 0.157 | S. cerevisiae deletion strains, locus YOR265W, strain rbl2, active compounds read low 0.0927 | S. cerevisiae deletion strains, locus YOR270C, strain vph1, active compounds read low 0.112 | S. cerevisiae deletion strains, locus YOR290C, strain snf2, active compounds read low 0.0982 | S. cerevisiae deletion strains, locus YOR316C, strain cot1, active compounds read low 0.0844 | S. cerevisiae deletion strains, locus YPL051W, strain arl3, active compounds read low 0.141 | S. cerevisiae deletion strains, locus YPL078C, strain atp4, active compounds read low 0.0953 | S. cerevisiae deletion strains, locus YPL106C, strain sse1, active compounds read low 0.137 | S. cerevisiae deletion strains, locus YPL240C, strain hsp82, active compounds read low 0.09 | S. cerevisiae deletion strains, locus YPL256C, strain CLN2, active compounds read low 0.182 | S. cerevisiae deletion strains, locus YPR119W, strain clb2, active compounds read low 0.105 | S. cerevisiae deletion strains, locus YPR163C, strain tif3, active compounds read low 0.105 | S. cerevisiae deletion strains, locus YPR167C, strain met16, active compounds read low 0.1 | S. cerevisiae deletion strains, strain wtn01, active compounds read low 0.0951 | S. cerevisiae strains, strain wild type, active compounds read low 0.0668
